Results filed as inconclusive are left out. Where a call stands in place of a potency, no number is given. Active and inactive are the calls of the source. Calls follow the shape of the dose curve; as a rule, active = well fitted inhibition curve with a large enough effect; inconclusive = small, poorly fitted or top-dose-only effect; inactive = no such curve, though single readings can be large or run the other way.

This assay in a line: NS1 protein of Zika virus - qHTS assay to identify small molecule inhibitors in human HEK 293 cells (AID 1347053). Also: nearly all actives have a fitted effect of over 55% in size. Particulars: HEK293 ZIKV MR766 infection, NS1 TR-FRET, 24 h; series mostly up to 46.1 µM. The source says: National Center for Advancing Translational Sciences [NCATS]
Johns Hopkins University School of Medicine
The non-structural 1 (NS1) protein of zika virus is known to associate with the viral replication complex. This cell-based TR-FRET ZIKV NS-1 assay measures the increased NS-1 protein in human HEK 293 cells after a 24-hour Zika virus infection by a TR-FRET assay readout. A decrease in the Time-resolved fluorescence energy transfer (TR-FRET) signal in this assay by small molecule treatment indicates an inhibitory effect of the small molecule on the expression of Zika virus NS1 correlating with Zika virus replication.
HEK 293 cells were cultured in EMEM (ATCC, Cat. # 30-2003) medium with 10% fetal bovine serum (GE healthcare Life Sciences, Cat. # SH30071.03), and 1% Pen/Strep (Gibco, Cat. # 15140-122). Cells were seeded in the assay plate and incubated at 37 C with 5% CO2 for 20 hours. Compounds were added to cells and incubated for one hour before addition of ZIKV MR766 strain solution to cells (MOI = 0.5). After an incubation at 37 C for 24 hours, the reagent mixture of TR-FRET ZIKV NS1 assay using two anti-ZIKV NS1 antibodies was added to assay plates. The TR-FRET signals in assay plates were measured using an Envision plate reader (PerkinElmer). Data were normalized by using the cell-containing wells without ZIKV as a negative control (0% NS-1) and wells containing ZIKV infected cells as a positive control (100% NS-1 level).
As for `Cc1cn([C@H]2CC(N=[N+]=[N-])[C@@H](CO)O2)c(=O)[nH]c1=O` (stereo not given in full), the Potency entry is “inactive”.

`NC(N)=NC(=O)c1nc(Cl)c(N2CCCCCC2)nc1N`: the Potency result was “inactive”.

Consider `O=C(O)Cc1ccc(-c2ccccc2)cc1`, for which the Potency result is “inactive”.

With `Nc1nc(Nc2ccccc2)nc2c1ncn2[C@@H]1O[C@H](CO)[C@@H](O)[C@H]1O`, the Potency result was “inactive”.

Turning to `O=P(O)(O)C(Cl)(Cl)P(=O)(O)O`, the Potency entry was “inactive”.

As for `Nc1ccc(O)c(C(=O)O)c1`, the Potency entry was “inactive”.

In the case of `O=C(/C=C/c1ccc(O)cc1)c1ccc(O)cc1O`, the Potency result is “inactive”.

Turning to `Nc1nc(Cl)nc2c1ncn2[C@@H]1O[C@H](COP(=O)(O)OP(=O)(O)OP(=O)(O)O)[C@@H](O)[C@H]1O`, the Potency result was “inactive”.

Turning to `N[C@@H](CC(=O)O)C(=O)O`, the Potency result is “inactive”.

For the compound `COC(=O)c1c(C)[nH]c(C)c1C(=O)c1ccccc1Cc1ccccc1`, the Potency result is “inactive”.

On to `Cc1nc2ccccc2n1Cc1ccc(Cl)cc1`, for which the Potency result was “inactive”.

In the case of `CO[C@@]1(NC(=O)Cc2cccs2)C(=O)N2C(C(=O)O)=C(COC(N)=O)CS[C@@H]21`, the Potency entry is “inactive”.

With `N#C/C(=C\c1ccc(-c2cc(Cl)ccc2Cl)o1)C(=O)Nc1cccc2ncccc12`, the Potency result was “inactive”.

For `CC(N)C(=O)OC(C)(C)Cc1ccc(Cl)cc1` (stereo not given), the Potency entry was “inactive”.

`CC(C)NC[C@H](O)COc1cccc2[nH]ccc12`: the Potency entry was “inactive”.

Regarding `Fc1ccc(C(OCCCc2cnc[nH]2)c2ccc(F)cc2)cc1`, the Potency entry is “inactive”.

For the compound `NCCO`, the Potency result was “inactive”.

`NS(=O)(=O)c1ccc(-n2nc(C(F)(F)F)cc2-c2ccc(Cl)cc2)cc1`: the Potency entry is “inactive”.

With `COc1ccccc1CNCCCCCCNCCCCCCCCNCCCCCCNCc1ccccc1OC`, the Potency result is “inactive”.

For `NC(=O)C(=O)O`, the Potency entry is “inactive”.

For `CCC1C(=O)OCC1Cc1cncn1C` (stereo not given), the Potency result is “inactive”.

With `CCCCN(CC)c1nc(C)nc2c1c(C)cn2-c1c(C)cc(C)cc1C`, the Potency entry was “inactive”.

Regarding `Cc1cc(NC2CCCCC2)nc(-n2nc(C)cc2C)n1`, the Potency entry was “inactive”.

As for `O=C(Nc1ccc(C(=O)O)c(O)c1)c1ccccc1`, the Potency result is “inactive”.

As to `N#C/C(=C\c1ccc(O)c(O)c1)C(=O)c1ccc(O)c(O)c1`, the Potency entry is “inactive”.

For the compound `CSc1nc(N)c2ncn([C@@H]3O[C@H](COP(=O)(O)OP(=O)(O)OP(=O)(O)O)[C@@H](O)[C@H]3O)c2n1`, the Potency result was “inactive”.

As to `O=C(CCSCc1ccco1)NNC(=O)N1Cc2ccccc2Oc2ccc(Cl)cc21`, the Potency result is “inactive”.

For the compound `O=S(=O)(c1cccc2c(I)cccc12)N1CCCNCC1`, the Potency entry is “inactive”.

For the compound `Cc1ccc2c(n1)Oc1ccc(C(C)C(=O)OCC(=O)N(C)C)cc1C2` (stereo not given), the Potency result was “inactive”.

Consider `CC(=O)N[C@H](C(=O)O)C(C)(C)SN=O`, for which the Potency result was “inactive”.

Regarding `CC(C)(NS(=O)(=O)c1ccc(Oc2ccc(F)cc2)cc1)C(=O)NO`, the Potency entry is “inactive”.

With `CN1CCc2cc(NC(=O)Nc3cccnc3)ccc21`, the Potency result was “inactive”.

For the compound `COc1cc(C(O)CO)ccc1OS(=O)(=O)O` (stereo not given), the Potency result was “inactive”.

`CN(C)C(N)=NCCC[C@H](N)C(=O)O`: the Potency entry is “inactive”.

Take `CCCCCCCCCCCC(=O)[O][Sn]([CH2]CCC)([CH2]CCC)[O]C(=O)CCCCCCCCCCC`: the Potency entry is “inactive”.

Take `CC(C(=O)O)c1ccc(C(=O)c2cccs2)cc1` (stereo not given): the Potency entry is “inactive”.

Take `Cc1[nH]cnc1CN1CCc2c(c3ccccc3n2C)C1=O`: the Potency entry is “inactive”.

Turning to `c1ccc2sc(SSc3nc4ccccc4s3)nc2c1`, the Potency entry is “inactive”.

`CS(=O)(=O)c1ccc(-n2nc(C(F)(F)F)cc2-c2ccc(F)cc2)cc1`: the Potency entry was “inactive”.

Turning to `COC(=O)Nc1nc2ccc(C(=O)C3CC3)cc2[nH]1`, the Potency entry was “inactive”.
